Unmarked numbers belong to inactive results. Inconclusive results are not listed. Calls of active or inactive are those of the source. Unless noted, calls follow the shape of the dose curve; as a rule, active = well fitted curve in either direction with a large enough effect (not every such curve was filed as active); inconclusive = small, poorly fitted or top-dose-only effect, or another doubt; inactive = flat fitted curve, though single readings scatter.
Tests used:
[1] = target: Lysosomal acid glucosylceramidase (Homo sapiens) (UniProt P04062); experiment: Glucocerebrosidase-p2 (AID 348; in the data active = potency below about 10 µM; also: potency is read from the fitted curve at half-maximal effect); settings: purified GBA, blue fluorogenic substrate, 40 min
Method in brief: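 Normal human glucocerebrosidase (0.2 nM) with blue fluorogenic substrate (80 uM final) in citrate/phosphate pH 5.9 with 10mM sodium taurocholate, 0.01% tween-20; 40 min RT, NaOH/glycine stop; fluorescence Ex 365/Em 440; AC50 from a titration from 0.6 nM upwards.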

[2] = AP1 Signaling Pathway (AID 357); settings: ME-180 AP-1-bla reporter, EGF-induced, beta-lactamase ratio, 5 h; at 7.69 µM (top of the series) unless noted;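 also: ME-180 reporter cells stimulated with EGF at its EC50 level; % is scaled to controls: 0 for no effect and ±100 for the full control effect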
Method in brief: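 Titration-series screen for positive or negative modulators of EC50 EGF-induced signaling in ME-180 cells carrying an AP-1-driven beta-lactamase reporter. After 5 hours at 37 degrees Celsius, CCF4 460nm/530nm emission ratio gave %Activity; AC50 values derived.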

[3] = target: Cytochrome P450 1A2 (Homo sapiens) (UniProt P05177); experiment: p450-cyp1a2 (AID 410; calls by dose curve; also: potency is read from the fitted curve at half-maximal effect;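 as to activity change, negative = inhibition: -100% = full effect of reference inhibitor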); settings: recombinant CYP1A2, luciferin-ME demethylation, luminescence; series mostly up to 11.4 µM
Method in brief: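 20nM CYP1A2, 100uM Luciferin-ME (=Km), 100mM KPO4; cpd 10 min RT; +NADPH regen, 60 min RT; stop/detect 20 min; luminescence. Normalized to furafylline 57 uM = full inhibition.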

[4] = Stat Signaling Pathway (AID 446); settings: ME-180 SIE beta-lactamase reporter, IL-6 stimulated, 5 h; at 7.69 µM (top of the series) unless noted;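 also: ME-180 cervical cancer cells given 40 pM IL-6 alongside compound; SIE-controlled beta-lactamase reporter measured as 460/530 nm FRET emission ratio; % is scaled to controls: 0 for no effect and ±100 for the full control effect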
Method in brief: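 Compound effects on IL-6-induced STAT reporter activity were measured in ME-180 cells. After overnight culture, cells were co-treated with 40 pM IL-6 for 5 hrs before beta-lactamase substrate loading at room temperature.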

[5] = target: Glucocorticoid receptor (Homo sapiens) (UniProt P04150); experiment: GR-GFP Redistribution (AID 450;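 active = compounds whose dose series gives a full or clear partial fitted curve of increased nuclear translocation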; also: potency is read from the fitted curve at half-maximal effect); settings: U2OS GR-GFP nuclear translocation, laser cytometry, 2 h
[6] = target: Glucocorticoid receptor (Homo sapiens) (UniProt P04150); experiment: GR-EFC Redistribution (AID 451; calls by dose curve; also: potency is read from the fitted curve at half-maximal effect); settings: CHO-K1 GR-EFC translocation, beta-gal luminescence, 2 h
Method in brief: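 CHO-K1 cells expressing nuclear EA and GR-ED fragments of b-gal; compounds titrated up to 46 uM final, 2 h at 37 C. GR nuclear translocation read as complemented b-gal luminescence after 1 h RT detection.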

[7] = target: Mitogen-activated protein kinase 10 (Mus musculus) (UniProt Q61831); experiment: JNK3 AlphaScreen Assay (AID 530); settings: JNK3 lysate, c-Jun phosphorylation; series mostly up to 11.4 µM;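 also: kinase came from lysate of stimulated human HepG2 cells; signal reports phosphorylation of biotinylated GST-cJun 1-79 at Ser73 with 10 µM ATP; % is scaled to controls: 0 for no effect and ±100 for the full control effect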
Method in brief: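 HepG2 lysate (IL-1b/TNFa pre-activated) + biotin-GST-cJun 1-79 + anti-pSer73 cJun; cpd titration, 15 min RT; ATP 10 uM start; Tris pH 7.6, MgCl2, DTT, vanadate; beads in EDTA buffer; AlphaScreen.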

[8] = target: 3',5'-cyclic-AMP phosphodiesterase 4B (Homo sapiens) (UniProt Q07343); experiment: qHTS Assay for Inhibitors of PDE-IV (AID 607; active = well fitted activation curve with a large enough effect in the main read-out, with a control signal flat, not every such curve was filed as active; also: % of control where 0% means no effect); settings: HEK293 ACTOne CNG channel cells, membrane potential fluorescence; series mostly up to 22.9 µM
Method in brief: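 ACTOne HEK293 cells carry a modified cAMP-gated CNG channel and express endogenous PDE4; plated 1000 cells/well, compounds up to 22.9 uM final. Membrane-potential dye fluorescence (ex 535/em 590) was read; parental cells received 10 uM forskolin + 100 uM RO 20-1724.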

[9] = target: Cytochrome P450 2C9 (Homo sapiens) (UniProt P11712); experiment: qHTS Assay for Inhibitors and Substrates of Cytochrome P450 2C9 (AID 883; active = well fitted curve in the direction sought with a large enough effect; an effect the other way counts as inactive or inconclusive; also: potency is read from the fitted curve at half-maximal effect; nearly all actives have a fitted effect of over 60% in size); settings: recombinant CYP2C9, luciferin-H luminescence, 60 min; series mostly up to 11.4 µM
Method in brief: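 Human CYP2C9 (10nM) with Luciferin-H at 100uM (its KM) in 25mM KPO4; compound preincubated 10 min at 37C, then NADPH regeneration for 60 min at 37C. Luciferin read by luminescence after detection reagent; normalized to 57uM sulphaphenazole as full inhibition.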

[10] = target: Cytochrome P450 3A4 (Homo sapiens) (UniProt P08684); experiment: qHTS Assay for Activators of Cytochrome P450 3A4 (AID 885; active = well fitted curve in the direction sought with a large enough effect; an effect the other way counts as inactive or inconclusive; also: nearly all actives have a fitted effect of over 65% in size); settings: recombinant CYP3A4, Luciferin-PPXE luminescence, 60 min; series mostly up to 11.4 µM
Method in brief: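 CYP3A4 activity: Luciferin-PPXE O-dealkylation, 25uM substrate, 200mM KPO4, RT throughout. Read-out is luciferase luminescence; higher values reflect activation.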

[11] = target: Cytochrome P450 2C19 (Homo sapiens) (UniProt P33261); experiment: qHTS Assay for Inhibitors and Substrates of Cytochrome P450 2C19 (AID 899; active = well fitted curve in the direction sought with a large enough effect; an effect the other way counts as inactive or inconclusive; also: potency is read from the fitted curve at half-maximal effect; nearly all actives have a fitted effect of over 60% in size); settings: recombinant CYP2C19, luciferin-H EGE luminescence; series mostly up to 11.4 µM
Method in brief: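 5 nM human CYP2C19 with 10uM Luciferin-H EGE (at KM) in 50mM KPO4, compound preincubated 10 min at 37C, then NADPH regeneration for 60 min at 37C. Luciferin read by luminescence after detection reagent; normalized to 57uM ketoconazole as full inhibition.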

[12] = qHTS Assay for Identification of Small Molecule Agonists for Hypoxia Response Element Signaling Pathway (AID 914; active = well fitted activation curve with a large enough effect in the signal ratio, with a control signal flat, not every such curve was filed as active; the % refers to the signal ratio; also: % of control where 0% means no effect); settings: ME-180 (cervical carcinoma) HRE-bla reporter, beta-lactamase ratio, CoCl2, 17 h; activation: stronger effect = higher value
Method in brief: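 Cells were plated overnight, pin-dosed with compound in a titration series, co-stimulated with EC50 CoCl2 and incubated 17 hours at 37 degrees Celsius. CCF4 substrate was then loaded, and AC50 values came from the 460nm/530nm ratio.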

[13] = target: Cytochrome P450 2D6 (Homo sapiens) (UniProt P10635); experiment: qHTS Assay for Inhibitors and Substrates of Cytochrome P450 2D6 (AID 891; active = well fitted curve in the direction sought with a large enough effect; an effect the other way counts as inactive or inconclusive; also: potency is read from the fitted curve at half-maximal effect; nearly all actives have a fitted effect of over 60% in size); settings: recombinant CYP2D6, luciferin-ME EGE luminescence; series mostly up to 11.4 µM
Method in brief: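 Luminescent read-out of luciferin formed by 5 nM human CYP2D6 demethylating 30 uM Luciferin-ME EGE (Km level) over 60 min at room temperature after NADPH regeneration addition. Data normalized to full inhibition by 1.43 uM quinidine.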

Sequence of Cytochrome P450 2C19 (Homo sapiens) (P33261 whole entry, looked up): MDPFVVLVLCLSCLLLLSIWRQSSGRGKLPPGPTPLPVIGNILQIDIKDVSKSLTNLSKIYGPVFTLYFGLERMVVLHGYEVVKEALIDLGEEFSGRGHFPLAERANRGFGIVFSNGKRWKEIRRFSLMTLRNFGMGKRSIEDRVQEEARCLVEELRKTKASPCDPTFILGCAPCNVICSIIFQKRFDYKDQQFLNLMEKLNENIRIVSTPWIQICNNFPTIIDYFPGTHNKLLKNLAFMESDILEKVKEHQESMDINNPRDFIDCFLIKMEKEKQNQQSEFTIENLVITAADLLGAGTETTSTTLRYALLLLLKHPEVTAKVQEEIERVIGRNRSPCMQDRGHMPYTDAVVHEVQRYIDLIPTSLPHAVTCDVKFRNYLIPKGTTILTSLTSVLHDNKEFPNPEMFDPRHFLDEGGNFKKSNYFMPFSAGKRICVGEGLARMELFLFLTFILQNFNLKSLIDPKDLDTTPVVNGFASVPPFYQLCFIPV
Sequence of Cytochrome P450 1A2 (Homo sapiens) (P05177 whole entry, looked up): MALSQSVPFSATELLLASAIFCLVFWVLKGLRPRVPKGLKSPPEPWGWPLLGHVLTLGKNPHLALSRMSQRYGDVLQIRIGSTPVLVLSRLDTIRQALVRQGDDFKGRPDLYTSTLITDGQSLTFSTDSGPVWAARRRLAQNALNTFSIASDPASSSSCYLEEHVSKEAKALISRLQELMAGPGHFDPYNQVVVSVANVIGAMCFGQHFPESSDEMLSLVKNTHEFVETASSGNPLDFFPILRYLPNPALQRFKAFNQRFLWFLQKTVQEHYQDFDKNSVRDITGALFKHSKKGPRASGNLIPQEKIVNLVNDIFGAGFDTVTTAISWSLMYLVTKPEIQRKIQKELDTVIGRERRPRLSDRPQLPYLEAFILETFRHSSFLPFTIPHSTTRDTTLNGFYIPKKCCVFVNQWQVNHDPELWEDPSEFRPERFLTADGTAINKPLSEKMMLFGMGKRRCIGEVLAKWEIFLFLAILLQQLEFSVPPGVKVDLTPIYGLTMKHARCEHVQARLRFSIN
Sequence of Cytochrome P450 3A4 (Homo sapiens) (P08684 whole entry, looked up): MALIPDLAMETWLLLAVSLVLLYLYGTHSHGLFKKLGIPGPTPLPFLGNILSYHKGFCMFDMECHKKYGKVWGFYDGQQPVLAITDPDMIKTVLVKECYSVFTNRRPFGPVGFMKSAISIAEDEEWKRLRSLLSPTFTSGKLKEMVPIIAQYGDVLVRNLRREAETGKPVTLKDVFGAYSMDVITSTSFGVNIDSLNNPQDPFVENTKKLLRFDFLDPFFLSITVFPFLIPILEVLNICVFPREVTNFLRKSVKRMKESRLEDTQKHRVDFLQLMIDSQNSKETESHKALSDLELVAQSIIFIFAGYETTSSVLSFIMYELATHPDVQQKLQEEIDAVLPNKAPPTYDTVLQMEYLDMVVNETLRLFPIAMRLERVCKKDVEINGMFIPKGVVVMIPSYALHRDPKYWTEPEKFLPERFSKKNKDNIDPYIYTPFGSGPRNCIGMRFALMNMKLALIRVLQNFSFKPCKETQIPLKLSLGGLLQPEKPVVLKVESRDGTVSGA
Sequence of 3',5'-cyclic-AMP phosphodiesterase 4B (Homo sapiens) (Q07343 whole entry, looked up): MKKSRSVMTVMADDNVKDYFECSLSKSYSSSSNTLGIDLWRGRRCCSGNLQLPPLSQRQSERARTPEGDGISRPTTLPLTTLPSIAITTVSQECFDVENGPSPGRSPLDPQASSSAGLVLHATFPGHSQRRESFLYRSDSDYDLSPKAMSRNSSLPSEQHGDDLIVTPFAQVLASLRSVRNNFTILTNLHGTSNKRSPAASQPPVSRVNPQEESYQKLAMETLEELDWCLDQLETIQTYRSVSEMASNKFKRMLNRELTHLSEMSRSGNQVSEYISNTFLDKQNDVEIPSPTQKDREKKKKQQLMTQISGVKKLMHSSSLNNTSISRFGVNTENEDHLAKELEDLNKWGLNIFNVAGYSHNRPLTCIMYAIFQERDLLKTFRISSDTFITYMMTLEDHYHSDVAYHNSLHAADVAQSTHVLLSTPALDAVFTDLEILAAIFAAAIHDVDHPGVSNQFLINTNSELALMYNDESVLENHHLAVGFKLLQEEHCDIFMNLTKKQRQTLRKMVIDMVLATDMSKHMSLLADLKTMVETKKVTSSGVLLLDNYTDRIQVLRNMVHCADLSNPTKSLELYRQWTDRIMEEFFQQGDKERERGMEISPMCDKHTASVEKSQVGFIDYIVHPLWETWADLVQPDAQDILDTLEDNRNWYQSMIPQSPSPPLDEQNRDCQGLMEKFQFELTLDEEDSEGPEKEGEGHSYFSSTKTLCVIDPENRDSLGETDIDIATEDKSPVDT
Sequence of Lysosomal acid glucosylceramidase (Homo sapiens) (P04062 whole entry, looked up): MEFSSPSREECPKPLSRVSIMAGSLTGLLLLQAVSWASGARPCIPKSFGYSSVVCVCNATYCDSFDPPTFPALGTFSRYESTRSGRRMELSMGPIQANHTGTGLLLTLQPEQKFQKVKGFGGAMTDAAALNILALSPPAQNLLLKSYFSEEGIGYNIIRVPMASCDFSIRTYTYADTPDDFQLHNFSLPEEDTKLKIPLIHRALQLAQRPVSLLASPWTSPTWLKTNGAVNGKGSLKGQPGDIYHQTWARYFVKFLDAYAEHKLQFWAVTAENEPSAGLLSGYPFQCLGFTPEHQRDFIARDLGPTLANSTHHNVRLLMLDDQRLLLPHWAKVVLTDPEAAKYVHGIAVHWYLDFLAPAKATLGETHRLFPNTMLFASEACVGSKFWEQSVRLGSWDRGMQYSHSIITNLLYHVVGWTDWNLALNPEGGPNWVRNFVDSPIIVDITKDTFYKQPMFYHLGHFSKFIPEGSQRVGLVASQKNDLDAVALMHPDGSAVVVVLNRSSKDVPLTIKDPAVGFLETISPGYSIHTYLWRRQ
Sequence of Glucocorticoid receptor (Homo sapiens) (P04150 whole entry, looked up, the tested form may be a part): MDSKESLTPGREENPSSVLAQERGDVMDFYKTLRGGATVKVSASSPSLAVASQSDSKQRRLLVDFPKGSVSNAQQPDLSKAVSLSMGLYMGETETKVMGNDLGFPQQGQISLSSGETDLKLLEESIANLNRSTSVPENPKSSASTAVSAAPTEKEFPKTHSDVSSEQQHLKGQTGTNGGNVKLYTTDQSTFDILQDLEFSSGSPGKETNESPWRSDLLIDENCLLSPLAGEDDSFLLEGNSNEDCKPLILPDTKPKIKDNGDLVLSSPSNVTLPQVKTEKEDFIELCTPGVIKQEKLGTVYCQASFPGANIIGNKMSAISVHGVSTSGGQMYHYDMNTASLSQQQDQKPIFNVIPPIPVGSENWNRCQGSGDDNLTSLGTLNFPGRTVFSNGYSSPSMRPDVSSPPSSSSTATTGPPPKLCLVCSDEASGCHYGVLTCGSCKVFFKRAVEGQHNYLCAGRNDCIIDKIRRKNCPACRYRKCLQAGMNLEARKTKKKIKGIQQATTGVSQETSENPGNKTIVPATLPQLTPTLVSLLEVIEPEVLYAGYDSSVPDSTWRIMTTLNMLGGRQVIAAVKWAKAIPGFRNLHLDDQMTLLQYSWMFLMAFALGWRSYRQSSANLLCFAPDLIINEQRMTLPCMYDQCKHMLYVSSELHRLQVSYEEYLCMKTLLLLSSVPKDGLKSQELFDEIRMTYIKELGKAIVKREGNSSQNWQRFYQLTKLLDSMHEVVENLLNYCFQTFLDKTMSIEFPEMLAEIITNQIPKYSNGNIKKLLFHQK
Sequence of Cytochrome P450 2D6 (Homo sapiens) (P10635 whole entry, looked up): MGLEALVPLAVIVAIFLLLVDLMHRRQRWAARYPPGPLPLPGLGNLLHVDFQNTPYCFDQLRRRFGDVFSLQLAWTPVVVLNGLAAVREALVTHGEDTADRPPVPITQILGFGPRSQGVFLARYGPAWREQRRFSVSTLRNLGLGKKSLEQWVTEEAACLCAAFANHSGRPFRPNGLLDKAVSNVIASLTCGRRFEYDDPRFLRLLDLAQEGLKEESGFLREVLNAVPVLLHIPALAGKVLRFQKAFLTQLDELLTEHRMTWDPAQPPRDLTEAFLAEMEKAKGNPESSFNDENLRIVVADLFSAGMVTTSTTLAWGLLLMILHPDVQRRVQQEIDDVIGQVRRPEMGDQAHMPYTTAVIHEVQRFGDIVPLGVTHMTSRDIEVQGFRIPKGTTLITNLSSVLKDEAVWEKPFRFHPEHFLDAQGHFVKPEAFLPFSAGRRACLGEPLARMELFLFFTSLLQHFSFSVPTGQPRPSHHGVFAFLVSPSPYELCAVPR
Sequence of Cytochrome P450 2C9 (Homo sapiens) (P11712 whole entry, looked up): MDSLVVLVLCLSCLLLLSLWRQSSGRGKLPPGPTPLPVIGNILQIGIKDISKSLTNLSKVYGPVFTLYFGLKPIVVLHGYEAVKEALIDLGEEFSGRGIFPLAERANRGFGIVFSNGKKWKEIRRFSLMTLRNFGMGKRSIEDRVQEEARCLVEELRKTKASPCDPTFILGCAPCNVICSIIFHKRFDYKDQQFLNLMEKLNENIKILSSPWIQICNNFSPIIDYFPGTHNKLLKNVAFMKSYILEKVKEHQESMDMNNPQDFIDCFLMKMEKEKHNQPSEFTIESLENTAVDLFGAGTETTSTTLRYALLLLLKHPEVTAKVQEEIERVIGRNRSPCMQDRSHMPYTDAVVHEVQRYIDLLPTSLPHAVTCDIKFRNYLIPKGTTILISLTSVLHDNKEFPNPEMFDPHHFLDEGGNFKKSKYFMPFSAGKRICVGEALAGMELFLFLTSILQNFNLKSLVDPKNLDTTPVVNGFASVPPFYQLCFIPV

SMILES | Potency [1] | activity change, negative = inhibition [2] [%] | Potency [3] | activity, negative = inhibition [4] [%] | Potency [5] [µM] | Potency [6] [µM] | Potency [7] | Potency [8] | Potency [9] | Potency [10] | Potency [11] | activation [12] [%] | activity change, negative = inhibition [3] | Potency [13]
N#CC(C#N)=NNc1ccc2cn[nH]c2c1 | > 11.4 µM | 1.21 | 1.26 µM (active) | -12 | > 46 | > 9.22 | inactive | inactive | 2.51 µM (active) | inactive |  |  |  | 
CC(C)c1ccc(/C(C(=O)O)=C(\O)C(=O)O)cc1 | > 11.4 µM | -1.43 | inactive | -0.351 | > 46 | > 9.22 | inactive | inactive |  |  |  |  |  | 
O=C1C=CC(=Nc2cccc3c(N=C4C=CC(=O)O4)cccc23)O1 | > 11.4 µM | 5.25 | inactive | -22.4 | > 46 | > 9.22 | inactive | inactive |  |  |  |  |  | 
OCCN(CCO)c1ncnc2nc[nH]c12 | > 11.4 µM | -2.15 | inactive | -0.624 | > 46 | > 9.22 | inactive | inactive |  |  |  |  |  | 
Cc1cc(OCc2nc(N)nc(N)c2-c2ccc(Cl)c(Cl)c2)ccc1[N+](=O)[O-] | > 11.4 µM | -18.3 | 5.01 µM (active) | -17.5 | > 46 | > 9.22 | inactive | inactive | 1.58 µM (active) | inactive | 3.16 µM (active) |  |  | 
C[C@@H]1CCCN(CP(=O)(c2ccccc2)c2ccccc2)C1 | > 11.4 µM | 2.85 | inactive | 0.378 | > 46 | > 9.22 | inactive | inactive |  | inactive |  |  |  | 
Cc1ccc(C(=N)c2ccccc2Cc2cccc3ccccc23)c2ccccc12 | > 11.4 µM | -3.34 | 1 µM (active) | 13.8 | > 46 | > 9.22 | inactive | inactive |  | inactive | 1.26 µM (active) |  |  | 
O=C(O)/C(=C\c1ccncc1)c1cccc2ccccc12 | > 11.4 µM | -1.57 | 3.98 µM (active) | 7.21 | > 46 | > 9.22 | inactive | inactive |  |  | 2.51 µM (active) |  |  | 
Clc1ccc(Cl)c(Nc2ccnc(SCc3ccccc3)n2)c1 | > 11.4 µM | 1.81 | 0.501 µM (active) | 0.24 | > 46 | > 9.22 | inactive | inactive |  | inactive | 5.01 µM (active) | -13.8 |  | 
C[C@@]12CC[C@H]3[C@H](CC=C4C[C@@H](O)CC[C@@]43C)[C@@H]1CC[C@@H]2N(CCO)CCO | > 11.4 µM | -4.05 | inactive | 18.7 | > 46 | > 9.22 | inactive | inactive |  |  |  | 9.1 |  | 
Clc1ccccc1NN(Cc1ccccn1)c1ccccc1Cl | > 11.4 µM | -10 |  | -11 | > 46 | > 9.22 | inactive | inactive |  |  | 3.98 µM (active) |  | -22.4% [at 2.29 µM] | 
c1ccc2c[n+](Cc3ccnc4ccccc34)ccc2c1 | 8.58 µM (active) | 12.4 |  | -6.6 | > 46 | > 9.22 | inactive | inactive |  |  |  |  | -21.8% [at 2.29 µM] | 3.16 µM (active)
CC(C)(C)NCC[C@@H](O)c1cc(C(F)(F)F)nc2c(C(F)(F)F)cccc12 | > 11.4 µM | 9.95 |  | -4.67 | > 46 | > 9.22 | inactive | inactive |  |  |  |  | -9.9% [at 2.29 µM] | 0.316 µM (active)
Cc1ccc(S(=O)(=O)O[C@H]2C[C@@H](C(C)(C)C)CC[C@@H]2c2ccccc2)cc1 | > 11.4 µM | 7.67 |  | 4.83 | > 46 | > 9.22 | inactive | inactive |  | inactive | 3.16 µM (active) |  | -22.8% [at 2.29 µM] | 

— PubChem BioAssay (NCATS)
